# Bioassay records: PubChem BioAssay, National Center for Advancing Translational Sciences (NCATS)
# Most compounds without a hit are left out; they make up all but 12% or so of the library.
# JMJD2A Tudor – qHTS Assay for Inhibitors of JMJD2A-Tudor Domain; AlphaScreen JMJD2A-Tudor / H3K4me3 peptide binding; Potency, µM (highest dose often 114 µM), actives largely listed as inhibitors; 390,000 compounds, 4.4% hits; note: nearly all actives have a fitted effect of over 50% in size
# BAZ2B block – qHTS Assay for Inhibitors of BAZ2B | Bromodomain adjacent to zinc finger domain protein 2B (Homo sapiens), Q9UIF8 | AlphaScreen BAZ2B-H3K14Ac peptide displacement | Potency, µM (titrated, usually from 114 µM), usual class: inhibitors | 360,000 compounds, 4.4% hits | AID 504333, 2011; note: nearly all actives have a fitted effect of over 60% in size
#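 Complex of BAZ2B and biotin-H3K14Ac (50 nM apiece) forms over 30 min at RT, then faces library compounds up to 110 uM for another 30 min; AlphaScreen beads added, 20 min dark incubation, luminescence read.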
# HP1b binding inh – HTS for Inhibitors of HP1-beta Chromodomain Interactions with Methylated Histone Tails; Chromobox protein homolog 1 (Homo sapiens), P83916; AlphaScreen HP1-beta / biotin-H3K9me3 peptide binding; 390,000 compounds, 0.56% hits; AID 540317, 2011; Potency, µM (series often up to 114 µM), actives largely listed as inhibitors; note: nearly all actives have a fitted effect of over 70% in size
#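 HP1-beta protein (50 nM final) preincubated 30 min at room temperature with biotinylated H3(1-18)K9me3 peptide (50 nM) in PBS pH 7.4, 0.01% Tween-20, then compound added for 30 min. AlphaScreen streptavidin donor/nickel chelate acceptor beads (10 ug/mL final), 30 min dark, luminescence read.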
# L3MBTL1 block – qHTS Assay for the Inhibitors of L3MBTL1 | Lethal(3)malignant brain tumor-like protein 1 (Homo sapiens), Q9Y468 | AlphaScreen L3MBTL1–H3K9me1 peptide binding | Potency, µM (doses to about 57.1 µM), most hits filed as inhibitors | 230,000 compounds, 0.66% hits; note: nearly all actives have a fitted effect of over 60% in size
#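 L3MBTL1 (50 nM) pre-complexed 30 min with biotinylated H3(1-15)K9me1 peptide (75 nM), then compounds added for 30 min at room temperature; AlphaScreen streptavidin donor/nickel chelate acceptor beads (10 ug/mL final) read after 30 min dark incubation.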
# Sfp PPTase inh – qHTS Assay for Inhibitors of Bacillus subtilis Sfp phosphopantetheinyl transferase (PPTase); 4'-phosphopantetheinyl transferase ffp (Bacillus subtilis), Q9F4F7; Biochemical Sfp PPTase activity, qHTS; Potency, µM, actives largely listed as inhibitors; 310,000 compounds, 3.5% hits; AID 1490, 2009;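 note: the enzyme is Sfp with the accession as filed and its product quenches rhodamine fluorescence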
#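 Reaction rates are the 30-min fluorescence difference (ex 525, em 598 nm) in wells containing 15 nM Sfp, 5 uM rhodamine-CoA and 12.5 uM BHQ-2-YbbR at pH 7.6 with 10 mM MgCl2.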
# G9a inh – qHTS Assay for Inhibitors of Histone Lysine Methyltransferase G9a | Histone-lysine N-methyltransferase EHMT2 (Homo sapiens), Q96KQ7 | G9a H3K9 monomethylation, AlphaScreen, 2 h | Potency, µM (series often up to 102 µM), usual class: inhibitors | 350,000 compounds, 8.8% hits | AID 504332, 2011; note: nearly all actives have a fitted effect of over 75% in size
#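 Readings reflect AlphaScreen signal from monomethyl-H3K9 antibody detection. HMT at 20 nM; substrate b-H3K9 500 nM; cofactor SAM 20 uM; 2 h RT reaction; compounds tested as titrations in qHTS with 15 min preincubation.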
# A number is an active result; 0 = inactive; ? = inconclusive; - = no result given; [ ] = another dose, or the depositor's remark. Calls come from the whole dose curve; as a rule, active = well fitted curve in the direction sought with a large enough effect; inconclusive = small, poorly fitted or top-dose-only effect, or another doubt; inactive = no such curve, though single readings can be large; an effect the other way counts as inactive or inconclusive.
SMILES,JMJD2A Tudor,BAZ2B block,HP1b binding inh,L3MBTL1 block,Sfp PPTase inh,G9a inh
COc1cc(C(C)=O)ccc1OC(=O)c1cc2cccc(OC)c2oc1=O,0,0,0,0[11.4 µM],0,35µM
O=C(NCc1cccnc1)c1cc2ccccc2oc1=O,0,0,0,-,0,50µM
Nc1ccc(-c2ccc3ccccc3n2)cc1,-,-,-,-,0,19µM
CC1=CC(C)(C)Nc2ccc(OC(=O)CN3C(=O)CCC3=O)cc21,0,0,0,-,0,0[12.7 µM]
CCn1c2ccccc2c2nnc(SC3CCOC3=O)nc21 (centres undefined),0,-,0,-,-,-
COC(=O)c1ccc(-n2nnc(-c3nc(-c4ccccc4Cl)no3)c2C)cc1,0,0,0,-,-,0
COc1ccc(S(=O)(=O)N2CCN(Cc3ccc(Cl)cc3)CC2)cc1,10µM,?,?,0,0,2.51µM
O=C1C2C3C=CC(C4CC34)C2C(=O)N1/N=C/c1c[nH]c2ccccc12 (centres undefined),0,0,0,-,0,50µM
CCC1Cc2cc(O)ccc2C2=C1c1ccc(O)cc1CC2CC (centres undefined),-,-,-,-,0,-
COc1c(Cl)cc(Cl)cc1CNCCNCCO,?,0,0,0,0,-
O=C(O)c1ccc(CSc2nc3ccc(NC(=O)c4ccccc4C(=O)O)cc3s2)cc1,0,?,0,0,0,45µM
COc1ccc(/C=C2\COc3ccccc3C2=O)cc1OC,50µM,0,0,0,0,0
C/C(=C(/CCO)SSCC1CCCO1)N(C=O)Cc1cnc(C)nc1N (centres undefined),0,0,0,0,-,13µM
COc1ccc(NC(=O)N2CC3(CCN(C(=O)c4csnn4)CC3)C2)cc1,-,-,-,-,0,0[12.7 µM]
Cc1ccc(S(=O)(=O)Oc2ccc(/C=N/N=C3/NC(=O)C(CC(=O)O)S3)cc2)cc1 (centres undefined),0,?,0,0,0,0
CCOc1ccc(-n2c(SCC(=O)Nc3cc(C)ccc3C)nc3c([nH]c4ccccc43)c2=O)cc1,0,0,0,-,-,0
O=C(O)C1CCC1C(=O)Nc1nc(-c2ccc(Cl)s2)cs1 (centres undefined),0,0,0,0,0,?
Cc1ccccc1-n1nc(CO)c(C(=O)NCC(c2ccccc2)c2ccccc2)n1,0,0,0,-,-,0
Cc1c(Cl)cccc1NC(=O)C(C)N(c1ccccc1)S(C)(=O)=O (centres undefined),0,0,0,-,-,0
O=S(=O)(Nc1ccc(O)c2ccccc12)c1ccc(Br)cc1,-,45µM,-,-,0,40µM
O=C(NC(=S)Nc1cccc(O)c1)c1ccco1,0,0,0,0,?,50µM
CCn1c(=O)c2ccccc2n2c(SCC(=O)NCc3cccs3)nnc12,0,0,0,-,0,0[12.7 µM]
COC(=O)c1ccc(C2C=C(c3ccc(Cl)cc3)Nc3nc4ccccc4n32)cc1 (centres undefined),0,0,0,-,-,?
COc1ccccc1NC(=O)c1sc2nc(N3CCOCC3)c3c(c2c1N)CC(C)(C)OC3,0,0,0,-,-,0
Cc1ccc(S(=O)(=O)N/N=C/c2ccc(C#N)cc2)cc1,0,0,0,-,0,2.2µM
SMILES,JMJD2A Tudor,BAZ2B block,HP1b binding inh,L3MBTL1 block,Sfp PPTase inh,G9a inh
COc1ccc(Cl)cc1S(=O)(=O)n1c([N+](=O)[O-])cnc1C,0,?,0,0[2.29 µM],71µM,0[0.501 µM]
CCOCCCNC(=O)Cn1nc(C)n2c(cc3cc(C)ccc32)c1=O,0,0,0,-,-,0
COc1ccc(C(=O)N2CCCC(Nc3ccc(F)c(F)c3)C2)c(OC)n1 (centres undefined),0,0,0,-,0,0
Cc1ccc(/C=C(\NC(=O)c2ccccc2)C(=O)NCC2CCCO2)o1 (centres undefined),0,0,0,0,0,56.2µM
COc1cc(C(=O)N2CC(=O)Nc3ccc(C)cc3C2c2ccc(F)cc2)cc(OC)c1OC (centres undefined),0,0,0,-,-,0
Cc1nc(NC2CCCCC2)c2nc(-c3ccccc3)n(C(C)CN(C)C)c2n1 (centres undefined),-,-,-,-,0,-
CCOC(=O)Cc1ccc(NC(=O)N2CCC(CN3CCC(C)CC3)CC2)cc1,0,0,0,-,-,0
